The values that follow come from PubChem BioAssay (NCI).

About 79,000 compounds went through this panel and 15% of them were active in at least one assay; those are over-represented in the sample as a whole. A number with no mark means an inactive call. Activity calls are given as the source filed them. Rule as the data show it: active = growth inhibition above about 70%; inactive = the rest.

A short description of assay [1]: NCI Yeast Anticancer Drug Screen. Data for the rad50 strain (AID 155).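 Also: 0% = growth of vehicle-only cultures of the same strain.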 The settings on record: S. cerevisiae rad50 strain growth inhibition, stronger effect = higher value. The essentials: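 DNA repair mutant yeast, compound exposure, growth read-out; inhibition is taken relative to vehicle.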
The nature of assay [2]: NCI Yeast Anticancer Drug Screen. Data for the mec2-1 strain (AID 157). The settings on record: S. cerevisiae mec2-1 strain, stronger effect = higher value. The essentials: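 mec2-1 yeast strain, carrying an alteration in DNA damage repair or cell cycle control, was exposed to compounds; growth inhibition was measured relative to vehicle-treated controls.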
The nature of assay [3]: NCI Yeast Anticancer Drug Screen. Data for the sgs1 mgt1 strain (AID 161).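 Also: 0% = growth of cultures given vehicle only.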 The settings on record: S. cerevisiae sgs1 mgt1 strain, stronger effect = higher value. The essentials:
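Compounds are added to genetically altered yeast, and growth is compared with cultures given vehicle alone to give percent inhibition.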

A short description of assay [4]: NCI Yeast Anticancer Drug Screen. Data for the cln2 rad14 strain (AID 165).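 Also: 0% = growth equal to vehicle treated cultures.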 The settings on record: S. cerevisiae cln2 rad14 strain, stronger effect = higher value. Summed up:
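Yeast carrying cln2 and rad14 alterations (cell cycle control and DNA damage repair) were exposed to compounds. Growth inhibition was measured against vehicle-treated controls.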

A short description of assay [5]: NCI Yeast Anticancer Drug Screen. Data for the bub3 strain (AID 167). As to conditions: S. cerevisiae bub3 mutant strain, stronger effect = higher value. The essentials:
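In this screen, a yeast mutant lacking normal mitotic checkpoint function is challenged with compound. Relative growth versus vehicle gives the inhibition value.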

Assay [6] can be described thus: NCI Yeast Anticancer Drug Screen. Data for the mlh1 rad18 strain (AID 175). The settings on record: S. cerevisiae mlh1 rad18 strain growth inhibition, stronger effect = higher value. Summed up:
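Growth inhibition of the yeast strain was measured after compound exposure and expressed relative to vehicle-treated controls. The strain carries defined defects in DNA damage repair.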

Where [7] appears, read: at 5.0 µM (retest, dose inferred, filed as 0.5).
The mark [8] stands for this setting: at 50.0 µM (retest, dose inferred, filed as 5.0).

For the molecule `O=C(CC1Sc2ccccc2NC1=O)Nc1ccc([N+](=O)[O-])cc1[N+](=O)[O-]` (stereo not given), the growth inhibition in assay [1] (setting [7]) was 30%; in assay [1] (setting [8]) it was 81% (active); in assay [1] (at 50.0 µM), 88% (active); in assay [2] (setting [7]), 25%; in assay [2] (setting [8]) it was 89% (active); in assay [2] (at 50.0 µM), 93.3% (active). Further, the growth inhibition is 51% in assay [3] (setting [7]); 98% (active) in assay [3] (setting [8]); 81.8% (active) in assay [3] (at 50.0 µM); 34% in assay [4] (setting [7]); 62% in assay [4] (setting [8]); 28.9% in assay [4] (at 50.0 µM). For the same molecule, the growth inhibition is 36% in assay [5] (setting [7]); 97% (active) in assay [5] (setting [8]); 92% (active) in assay [5] (at 50.0 µM); 51% in assay [6] (setting [7]); 96% (active) in assay [6] (setting [8]); 86.9% (active) in assay [6] (at 50.0 µM).
For the molecule `CCCCCCCCCCCCCCCCC/C=N\NC(=O)CCCC(=O)N/N=C/CCCCCCCCCCCCCCCCC`, the growth inhibition in assay [1] (setting [7]) is 1%; in assay [1] (setting [8]), -3%; in assay [1] (at 50.0 µM), 98.7% (active); in assay [2] (setting [7]), -4%; in assay [2] (setting [8]) it was -2%; in assay [2] (at 50.0 µM), 99.1% (active). Besides, the growth inhibition in assay [3] (setting [7]) is -2%; in assay [3] (setting [8]), -3%; in assay [3] (at 50.0 µM), 98% (active); in assay [4] (setting [7]), 4%; in assay [4] (setting [8]), 10%; in assay [4] (at 50.0 µM) it was 99% (active). The growth inhibition in assay [5] (setting [7]) is 7%; in assay [5] (setting [8]), 25%; in assay [5] (at 50.0 µM) it was 99.2% (active); in assay [6] (setting [7]) it was 2%; in assay [6] (setting [8]) it was -25%; in assay [6] (at 50.0 µM) it was 98.3% (active).
As to `O=C(C[n+]1ccc2ccccc2c1)c1ccc2ccc3ccccc3c2c1`, the growth inhibition in assay [1] (setting [7]) is 5%; in assay [1] (setting [8]) it was 92% (active); in assay [1] (at 50.0 µM) it was 97.7% (active); in assay [2] (setting [7]), 0%; in assay [2] (setting [8]) it was 73% (active); in assay [2] (at 50.0 µM) it was 85.8% (active). In addition, the growth inhibition in assay [3] (setting [7]) was -3%; in assay [3] (setting [8]), 89% (active); in assay [3] (at 50.0 µM) it was 96% (active); in assay [4] (setting [7]) it was 1%; in assay [4] (setting [8]) it was 72% (active); in assay [4] (at 50.0 µM), 98.2% (active). The growth inhibition in assay [5] (setting [7]) is -11%; in assay [5] (setting [8]), 92% (active); in assay [5] (at 50.0 µM), 93% (active); in assay [6] (setting [7]) it was -4%; in assay [6] (setting [8]), 99% (active); in assay [6] (at 50.0 µM), 98.7% (active).
`Cc1c2c(c(C)c3c4c(oc13)CCCC4)C=NCC2`: the growth inhibition in assay [1] (setting [7]) is -4%; in assay [1] (setting [8]), 49%; in assay [1] (at 50.0 µM), 69.7%; in assay [2] (setting [7]) it was 3%; in assay [2] (setting [8]), 41%; in assay [2] (at 50.0 µM), 92.8% (active). Also, the growth inhibition is -7% in assay [3] (setting [7]); 36% in assay [3] (setting [8]); 25% in assay [3] (at 50.0 µM); -46% in assay [4] (setting [7]); 26% in assay [4] (setting [8]); 29.2% in assay [4] (at 50.0 µM). Besides, the growth inhibition was -8% in assay [5] (setting [7]); -78% in assay [5] (setting [8]); 50.2% in assay [5] (at 50.0 µM); -5% in assay [6] (setting [7]); 45% in assay [6] (setting [8]); 80.1% (active) in assay [6] (at 50.0 µM).
For `N#CS/C(C(Cl)=C(Cl)Cl)=C(/Cl)[N+](=O)[O-]`, the growth inhibition is 99% (active) in assay [1] (setting [7]); 100% (active) in assay [1] (setting [8]); 88.8% (active) in assay [1] (at 50.0 µM); 99% (active) in assay [2] (setting [7]); 100% (active) in assay [2] (setting [8]); 92% (active) in assay [2] (at 50.0 µM). Besides, the growth inhibition in assay [3] (setting [7]) was 99% (active); in assay [3] (setting [8]), 99% (active); in assay [3] (at 50.0 µM), 85.9% (active); in assay [4] (setting [7]), 99% (active); in assay [4] (setting [8]) it was 99% (active); in assay [4] (at 50.0 µM), 89.5% (active). In addition, the growth inhibition in assay [5] (setting [7]) is 99% (active); in assay [5] (setting [8]), 100% (active); in assay [5] (at 50.0 µM) it was 90% (active); in assay [6] (setting [7]), 99% (active); in assay [6] (setting [8]), 99% (active); in assay [6] (at 50.0 µM), 84% (active).
With `c1ccc([CH2][Sn]([CH2]c2ccccc2)([S]c2cccc3cccnc23)[S]c2cccc3cccnc23)cc1`, the growth inhibition is 67% in assay [1] (setting [7]); 24% in assay [1] (setting [8]); 94.2% (active) in assay [1] (at 50.0 µM); 61% in assay [2] (setting [7]); 18% in assay [2] (setting [8]); 92.5% (active) in assay [2] (at 50.0 µM). In addition, the growth inhibition in assay [3] (setting [7]) is 65%; in assay [3] (setting [8]), 59%; in assay [3] (at 50.0 µM), 89.6% (active); in assay [4] (setting [7]), 17%; in assay [4] (setting [8]), -5%; in assay [4] (at 50.0 µM) it was 84.5% (active). In addition, the growth inhibition in assay [5] (setting [7]) is 61%; in assay [5] (setting [8]), 30%; in assay [5] (at 50.0 µM) it was 93% (active); in assay [6] (setting [7]), 46%; in assay [6] (setting [8]), 16%; in assay [6] (at 50.0 µM), 93.5% (active).
For the molecule `O=c1c(Cl)c(Cl)c(=O)c2sc3cc(Cl)ccc3[nH]c1=2`, the growth inhibition in assay [1] (setting [7]) was 6%; in assay [1] (setting [8]), 51%; in assay [1] (at 50.0 µM) it was 95.5% (active); in assay [2] (setting [7]), 3%; in assay [2] (setting [8]), 27%; in assay [2] (at 50.0 µM), 95% (active). For the same molecule, the growth inhibition in assay [3] (setting [7]) is -3%; in assay [3] (setting [8]) it was 46%; in assay [3] (at 50.0 µM), 88% (active); in assay [4] (setting [7]), 2%; in assay [4] (setting [8]), 7%; in assay [4] (at 50.0 µM) it was 95% (active). Besides, the growth inhibition is 6% in assay [5] (setting [7]); 19% in assay [5] (setting [8]); 95.5% (active) in assay [5] (at 50.0 µM); 2% in assay [6] (setting [7]); 59% in assay [6] (setting [8]); 96.9% (active) in assay [6] (at 50.0 µM).
As to `Oc1cc(C(c2ccccc2)c2ccccc2)c2ccccc2c1O`, the growth inhibition is 17% in assay [1] (setting [7]); 1% in assay [1] (setting [8]); 97.6% (active) in assay [1] (at 50.0 µM); 26% in assay [2] (setting [7]); 8% in assay [2] (setting [8]); 98.5% (active) in assay [2] (at 50.0 µM). Besides, the growth inhibition is 20% in assay [3] (setting [7]); 1% in assay [3] (setting [8]); 98.5% (active) in assay [3] (at 50.0 µM); 13% in assay [4] (setting [7]); 0% in assay [4] (setting [8]); 97.7% (active) in assay [4] (at 50.0 µM). For the same molecule, the growth inhibition in assay [5] (setting [7]) was 10%; in assay [5] (setting [8]), 2%; in assay [5] (at 50.0 µM), 98.2% (active); in assay [6] (setting [7]), 34%; in assay [6] (setting [8]) it was 1%; in assay [6] (at 50.0 µM), 97.8% (active).
Take `O=C(CCCCCCCCCCc1ccccc1)c1ccc(Cl)cc1`: the growth inhibition in assay [1] (setting [7]) was 7%; in assay [1] (setting [8]) it was 76% (active); in assay [1] (at 50.0 µM), 83.7% (active); in assay [2] (setting [7]) it was 5%; in assay [2] (setting [8]), 79% (active); in assay [2] (at 50.0 µM), 42.6%. The growth inhibition in assay [3] (setting [7]) was 17%; in assay [3] (setting [8]), 89% (active); in assay [3] (at 50.0 µM), 93.7% (active); in assay [4] (setting [7]) it was 15%; in assay [4] (setting [8]), 61%; in assay [4] (at 50.0 µM), 70.8% (active). The growth inhibition was 13% in assay [5] (setting [7]); 72% (active) in assay [5] (setting [8]); 94.8% (active) in assay [5] (at 50.0 µM); 16% in assay [6] (setting [7]); 80% (active) in assay [6] (setting [8]); 70.6% (active) in assay [6] (at 50.0 µM).
Take `CCCCN(C(=O)c1ccccc1)C1CCC(=O)c2[nH]c3ccccc3c21` (stereo not given): the growth inhibition is -3% in assay [1] (setting [7]); 1% in assay [1] (setting [8]); 85.5% (active) in assay [1] (at 50.0 µM); -15% in assay [2] (setting [7]); -28% in assay [2] (setting [8]); 89.3% (active) in assay [2] (at 50.0 µM). Moreover, the growth inhibition in assay [3] (setting [7]) is -7%; in assay [3] (setting [8]) it was 20%; in assay [3] (at 50.0 µM) it was 76% (active); in assay [4] (setting [7]), -13%; in assay [4] (setting [8]), -1%; in assay [4] (at 50.0 µM), 83.5% (active). Besides, the growth inhibition is -18% in assay [5] (setting [7]); 12% in assay [5] (setting [8]); 80.6% (active) in assay [5] (at 50.0 µM); 2% in assay [6] (setting [7]); -15% in assay [6] (setting [8]); 69.5% in assay [6] (at 50.0 µM).
